In PubChem BioAssay AID1159580 (chemical genetic matrix, 2015):
“And” between values parts separate entries of the source, which are not always exact repeats. Equal values may be shown once. In all, about 5,500 compounds went through this assay and about 2,000 (36%) were called active. Not shown: some 18% with an inconclusive outcome. No stated cut-off is given here; in the data, active means normalized growth mostly below about 0.91 (no sharp cut-off); inconclusive means no clear call, values can overlap the other calls; inactive means mostly above about 0.92. This is one part of the list.

Assay: chemical genetic growth profiling, strain panel (AID 1159580);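 further: tested at 20 µM; growth read once vehicle control cultures reached saturation at 30 °C; 1 = growth at the plate median or of vehicle wells; lower values mean less growth of the strain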
Settings: S. cerevisiae deletion strains, growth OD

Measured: normalized growth

N#C/C(=C\c1cccc(O)c1)C(=O)O
inactive: locus YAL013W, strain DEP1, hits give low values 0.996 | locus YAL021C, strain ccr4, hits give low values 0.978 | locus YAL026C, strain drs2, hits give low values 0.985 | locus YAL030W, strain snc1, hits give low values 0.977 | locus YBL061C, strain skt5, hits give low values 0.976 | locus YBR009C, strain hhf1, hits give low values 1.03 | locus YBR021W, strain FUR4, hits give low values 1.02 | locus YBR023C, strain chs3, hits give low values 0.979 | locus YBR171W, strain sec66, hits give low values 0.995 | locus YBR229C, strain ROT2, hits give low values 0.961 | locus YBR231C, strain swc5, hits give low values 1.01 | locus YBR279W, strain paf1, hits give low values 0.987 | locus YCL016C, strain dcc1, hits give low values 0.966 | locus YCL029C, strain bik1, hits give low values 0.997 | locus YCL061C, strain MRC1, hits give low values 0.985 | locus YCL069W, strain vba3, hits give low values 1 | locus YCR088W, strain abp1, hits give low values 0.989 | locus YDL005C, strain med2, hits give low values 0.999 | locus YDL035C, strain GPR1, hits give low values 0.994 | locus YDL040C, strain nat1, hits give low values 0.99 | locus YDL074C, strain BRE1, hits give low values 0.981 | locus YDL101C, strain DUN1, hits give low values 0.974 | locus YDL134C, strain PPH21, hits give low values 0.992 | locus YDL185W, strain tfp1, hits give low values 0.98 | locus YDL192W, strain arf1, hits give low values 0.994 | locus YDR001C, strain nth1, hits give low values 0.988 | locus YDR069C, strain doa4, hits give low values 0.985 | locus YDR101C, strain arx1, hits give low values 1.01 | locus YDR137W, strain rgp1, hits give low values 0.977 | locus YDR150W, strain NUM1, hits give low values 0.974 | locus YDR159W, strain sac3, hits give low values 0.987 | locus YDR162C, strain NBP2, hits give low values 0.921 | locus YDR195W, strain ref2 1 | locus YDR297W, strain sur2, hits give low values 0.984 | locus YDR318W, strain mcm21, hits give low values 1.03 | locus YDR334W, strain swr1, hits give low values 0.981 | locus YDR335W, strain msn5, hits give low values 0.982 | locus YDR388W, hits give low values 0.999 | locus YDR392W, strain spt3, hits give low values 0.933 | locus YDR502C, strain sam2, hits give low values 0.997 | locus YEL003W, strain gim4, hits give low values 0.997 | locus YEL037C, strain rad23, hits give low values 0.997 | locus YEL061C, strain CIN8 (second series), hits give low values 0.989 | locus YEL061C, strain CIN8, hits give low values 0.985 | locus YER015W, strain faa2, hits give low values 0.975 | locus YER016W, strain bim1, hits give low values 0.949 | locus YER110C, hits give low values 0.942 | locus YER111C, strain swi4, hits give low values 0.971 | locus YER155C, strain BEM2 (second series), hits give low values 1.04 | locus YER155C, strain BEM2, hits give low values 0.986 | locus YER167W, strain BCK2, hits give low values 1.05 | locus YFR010W, strain ubp6, hits give low values 1.01 | locus YGL078C, strain dbp3, hits give low values 0.976 | locus YGL086W, strain mad1, hits give low values 1.03 | locus YGL167C, strain pmr1, hits give low values 0.99 | locus YGL173C, strain kem1, hits give low values 1.01 | locus YGL227W, strain vid30, hits give low values 0.985 | locus YGL240W, strain doc1, hits give low values 0.986 | locus YGL248W, strain PDE1, hits give low values 0.984 | locus YGL253W, strain hxk2, hits give low values 0.975 | locus YGR078C, strain PAC10, hits give low values 0.996 | locus YGR135W, strain pre9, hits give low values 0.993 | locus YGR229C, strain SMI1, hits give low values 1.02 | locus YGR252W, strain gcn5, hits give low values 1.07 | locus YHR013C, strain ard1, hits give low values 0.962 | locus YHR027C, strain rpn1, hits give low values 0.984 | locus YHR030C, strain SLT2, hits give low values 0.999 and 0.994 | locus YHR079C, strain IRE1 (second series), hits give low values 1 | locus YHR079C, strain IRE1, hits give low values 0.969 | locus YHR094C, strain hxt1, hits give low values 0.993 | locus YHR129C, strain ARP1, hits give low values 1 | locus YHR142W, strain chs7, hits give low values 0.971 | locus YHR200W, strain rpn10, hits give low values 1 | locus YIL066C, strain RNR3, hits give low values 0.989 | locus YIL073C, strain SPO22, hits give low values 1.1 | locus YIL125W, strain kgd1, hits give low values 0.989 | locus YIR030C, strain dcg1, hits give low values 0.991 | locus YJL092W, strain hpr5, hits give low values 0.987 | locus YJL095W, strain BCK1 (second series), hits give low values 0.984 | locus YJL095W, strain BCK1, hits give low values 1.01 and 0.978 | locus YJL115W, strain asf1, hits give low values 0.97 | locus YJL129C, strain trk1, hits give low values 0.925 | locus YJL134W, strain LCB3, hits give low values 0.987 | locus YJL154C, strain vps35, hits give low values 0.985 | locus YJL164C, strain tpk1, hits give low values 0.987 | locus YJL166W, strain qcr8, hits give low values 1 | locus YJL168C, strain set2, hits give low values 0.995 | locus YJL187C, strain SWE1 (second series), hits give low values 0.966 | locus YJL187C, strain SWE1, hits give low values 0.997 | locus YJR043C, strain POL32, hits give low values 1.04 | locus YJR066W, strain TOR1, hits give low values 0.98
